In all, about 360,000 compounds went through this assay and about 1,300 (0.36%) were called active. The sample holds actives, similar compounds and a random draw of the others, so the mix is not that of the screen. Rule as the data show it: active = inhibition above about 19%; inactive = the rest.
Each compound was assayed on T-cell receptor (TCR) (assay: inhibitors of human TCR-CD3 interaction, primary screen, biochemical, fluorescence, TAMRA-labeled TCR probe (AID 651800;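 also: recombinant mutant TCR 2C K166C tagged with TAMRA read by polarization; 0% = receptor in buffer alone and 100% = receptor with positive control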)). Conditions: at 9.4 µM, hits give high values.
In the case of COc1ccc(C(=O)NCCSc2ccccc2C)cc1, the inhibition was -0.19% (inactive).
For CC12CCC(C(=O)N(NC(=O)c3ccccc3O)C1=O)C2(C)C (stereo unspecified), the inhibition was 33.6% (active).
In the case of CCCCNC(=S)NNC(=O)c1cc(C)on1, the inhibition was 11.9% (inactive).
For O=C(NNC(=S)Nc1ccc(Br)cc1Cl)c1ccco1, the inhibition was 0.36% (inactive).
N#Cc1cccc(C(=O)NCC2CCN(C(=O)C(=O)c3cc4ccccc4o3)CC2)c1 was tested, and the inhibition was 0.99% (inactive).
With Cc1cc(N2CCN(C(=O)OC(C)(C)C)C[C@H]2C)ccc1N1CCN(Cc2ccccc2)[C@H](C)C1 the inhibition was -1.77% (inactive).
With Cc1ccc(NC(=O)C(=O)NCc2ccc(/C=N/NC(=O)c3c(C)nc4cc(C)ccn34)o2)cc1 the inhibition was 5.69% (inactive).
In the case of COc1cccc(CC(=O)N2CCN(C(=O)C(=O)c3cccc(C(F)(F)F)c3)CC2)c1, the inhibition was 0.68% (inactive).
For C=CCN=C1NC(c2cccc(C(F)(F)F)c2)C(C(=O)OC)=C(C)N1C (stereo unspecified), the inhibition was -6.24% (inactive).
For O=C(N/N=C/c1ccco1)c1ccc(C(=O)N/N=C/c2ccco2)o1, the inhibition was 21.8% (active).
For O=C(N/N=C/c1ccoc1)c1ccc(Cl)cc1Cl, the inhibition was 2.14% (inactive).
With COC(=O)c1cc2c(c3c4cc(F)ccc4n(S(=O)(=O)c4ccccc4)c13)C(=O)N(Cc1ccccc1OC)C2 the inhibition was 2.91% (inactive).
For CC(=O)Nc1ccc(NC(=O)[C@@H](NC(=O)c2cccc(C)c2)C(C)C)cc1, the inhibition was 2.27% (inactive).
With CC(C)CC1NC(=O)c2cc(Cl)ccc2-n2c1nc1ccccc1c2=O (stereo unspecified) the inhibition was 3.77% (inactive).
COCCCNC(=S)N(Cc1ccccc1)Cc1ccc(F)cc1 was tested, and the inhibition was -3.1% (inactive).
In the case of CN1CCCCC(NC(=O)C(C)(C)C)C1=O (stereo unspecified), the inhibition was -0.73% (inactive).
With CC(C)[C@H]1COCCS(=O)(=O)N1Cc1ccccc1-c1cccc2c1sc1ccccc12 the inhibition was -8.35% (inactive).
For O=C(Nc1cccc2ccccc12)NC1CC1, the inhibition was 10.8% (inactive).
Cc1ccc2nc(CN(C)C(=O)[C@@H](Cc3ccccc3)NC(=O)[C@H]3O[C@@H](n4ccc(=O)[nH]c4=O)[C@H](O)[C@@H]3O)[nH]c2c1 was tested, and the inhibition was 3.29% (inactive).
COC(=O)C1=C(C)N(Cc2ccc(F)cc2)C(=S)NC1c1cccc(Cl)c1 (stereo unspecified) was tested, and the inhibition was 3% (inactive).
For CCCCCCc1cc2cc(-c3nnc(-c4cccc(OC)c4)o3)c(=O)oc2cc1O, the inhibition was -0.99% (inactive).
For O=C1Nc2ccccc2C1=NN=Cc1ccco1, the inhibition was 4.85% (inactive).
For O=c1[nH]n(-c2ccc([N+](=O)[O-])cc2)c(=O)c2ccccc12, the inhibition was 57% (active).
With O=C(CCNC(=O)c1ccccc1Cl)NN=Cc1ccco1 the inhibition was -5.52% (inactive).
With Cc1ccc(CNC(=O)COc2ccc3c(c2)CCC3)cc1 the inhibition was 1.31% (inactive).
COC(=O)c1c(-c2ccc(OC)cc2)c2c(c3c4cc(OC)ccc4n(S(=O)(=O)c4ccc(F)cc4)c13)C(=O)N(C)C2 was tested, and the inhibition was -4.92% (inactive).
For CC(=O)C1=C(C)N(Cc2ccc(Cl)cc2)C(=S)NC1c1ccc(F)cc1 (stereo unspecified), the inhibition was 3.88% (inactive).
In the case of O=C(Nc1cccc(-c2nc3ccccc3[nH]2)c1)c1ccc(C(=O)Nc2cccc(-c3nc4ccccc4[nH]3)c2)cc1, the inhibition was 26.7% (active).
In the case of CCCCn1c(=S)[nH]c2cc(S(=O)(=O)N3CCCCC3)ccc21, the inhibition was 1.03% (inactive).
COc1cc(OC)cc(C(=O)NCCSCc2ccco2)c1 was tested, and the inhibition was 2.08% (inactive).
Cc1ccccc1NCC(=O)N/N=C\c1ccc([N+](=O)[O-])s1 was tested, and the inhibition was 21.7% (active).
With C[C@H](CO)N1C[C@H](C)[C@@H](CN(C)C(=O)Nc2ccccc2F)OCc2cn(nn2)CCCC1=O the inhibition was 4.97% (inactive).
For Cc1cc(OCCCC(=O)Nc2cc(S(=O)(=O)N3CCOCC3)ccc2N2CCOCC2)ccc1Cl, the inhibition was 0.46% (inactive).
With CN1CCCc2nc(-c3ccccc3)ccc21 the inhibition was 3.5% (inactive).
For CCN(CC(=O)Nc1ccc2c(c1)OCO2)S(=O)(=O)c1ccccc1, the inhibition was -7.59% (inactive).
N#Cc1ccc(-c2nc3cc(C#N)c(C#N)cc3nc2-c2ccccc2)cc1C#N was tested, and the inhibition was 10.9% (inactive).
CC(C)CNc1cccc2c1S(=O)(=O)N[C@H](CC(C)C)CO2 was tested, and the inhibition was -1.27% (inactive).
CCN(CC)CCCC(C)n1c2nc(=O)[nH]c(=O)c-2nc2cc(Cl)ccc21 (stereo unspecified) was tested, and the inhibition was 54.6% (active).
In the case of NCCN1CCN2C(=O)CN(C(=O)c3ccccc3)CC12 (stereo unspecified), the inhibition was -1.77% (inactive).
With CN[C@H]1C[C@H]2c3[nH]c4c(-c5ccccc5)cccc4c3CCN2C(=O)[C@H]1[C@H](C)O the inhibition was 2.21% (inactive).
With COc1ccccc1-c1ccc([C@@H]2C[C@H]3[C@H](CON3C)CN2S(=O)(=O)c2cc(Cl)cc(Cl)c2)cc1 the inhibition was -0.88% (inactive).
OC(CCl)CCl was tested, and the inhibition was 2.99% (inactive).
With Cc1[nH]nc2c1C(c1ccc(Br)cc1)NC2=O (stereo unspecified) the inhibition was -1.49% (inactive).
In the case of COCCNC(=S)N(C)[C@H]1C[C@H]2c3[nH]c4ccccc4c3CCN2C[C@H]1[C@H](C)O, the inhibition was 10.3% (inactive).
With CN(C)c1ccc(N/C=C/C(=O)C(F)(F)F)cc1 the inhibition was 20.8% (active).
In the case of COC(=O)c1cc(Oc2ccc(S(=O)(=O)N3CCOCC3)cc2[N+](=O)[O-])cc(C(=O)OC)c1, the inhibition was 7.58% (inactive).
